A selection: hits, their analogues and other compounds. The true share with any hit is near 19%.
DT40 TDP1 no CPT = qHTS for Inhibitors of human tyrosyl-DNA phosphodiesterase 1 (TDP1): qHTS in cells in absence of CPT; AID 686978, 2013; DT40 Tdp1-/- hTDP1 cells, no CPT, ATP luminescence, 48 h; Potency, µM (titrated, usually from 46.2 µM), actives largely listed as inhibitors; hit rate 15% among 420,000; further: nearly all actives have a fitted effect of over 55% in size
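Growth of hTDP1-complemented DT40 Tdp1-knockout cells is measured by ATP luminescence after at least 48 hr compound exposure at 37 °C, with DMSO substituting for the 20 nM CPT used in the parallel screen.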
HT1080NT lethal = qHTS for induction of synthetic lethality in tumor cells producing 2HG: qHTS for the HT-1080-NT fibrosarcoma cell line; HT-1080-NT fibrosarcoma viability, CellTiter-Glo ATP luminescence, 48 h; Potency, µM (series often up to 46.1 µM), most hits filed as cytotoxic; hit rate 1.6% among 360,000;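 further: NT is the 2HG producing partner of a matched IDH1 knockdown line; nearly all actives have a fitted effect of over 55% in size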
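A 48-hour cytotoxicity screen used HT-1080-NT cells plated 2 hours before compound delivery. ATP-based CellTiter-Glo luminescence measured viability, normalized to DMSO and no-cell controls.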
TDP1 cell CPT = qHTS for Inhibitors of human tyrosyl-DNA phosphodiesterase 1 (TDP1): qHTS in cells in presence of CPT; chicken DT40 Tdp1-/-;hTDP1 cells + 20 nM CPT, ATP luminescence, 48 h; Potency, µM (doses to about 46.2 µM), most hits filed as inhibitors; hit rate 12% among 420,000; AID 686979, 2013; further: nearly all actives have a fitted effect of over 55% in size
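Chicken DT40 Tdp1-/- cells complemented with human TDP1, 400 cells/well, exposed to compounds plus 20 nM camptothecin for at least 48 h at 37 C; viability read as ATP content by CellTiter-Glo luminescence.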
ELG1 repair inh = qHTS screen for small molecules that inhibit ELG1-dependent DNA repair in human embryonic kidney (HEK293T) cells expressing luciferase-tagged ELG1 | HEK293T ELG1-luciferase reporter, luminescence, 16 h; DNA damage induced by 5-fluorouridine | Potency, µM (top dose mostly 46.1 µM), actives largely listed as inhibitors | hit rate 2.3% among 330,000 | AID 504467, 2011; further: nearly all actives have a fitted effect of over 55% in size
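Quantitative HTS, concentration-response format. 2,000 cells/well co-treated with 5-fluorouridine and compound, 16 hr in 5% CO2 at 37 °C; ONE-Glo luminescence read after 30 min.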
IL-1B inflam inh = qHTS for Inhibitors of Inflammasome Signaling: IL-1-beta AlphaLISA Primary Screen | activity change, % at 57.5 µM | THP-1 LPS/ATP IL-1B secretion, AlphaLISA, 16 h; stronger effect = lower value | hit rate 4.7% among 360,000 | AID 743279, 2014; in the data active means activity change below about -50%; inconclusive means mostly about -30% to -49%
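Secreted IL-1B measured by AlphaLISA bead assay after 16 h compound exposure of THP-1 cells; compounds (final up to 57.5 uM) added 1 h before LPS (250 ng/mL) and ATP (1.25 mM) stimulation; lower signal means less secretion.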
HT1080 IDH1KD tx = qHTS for induction of synthetic lethality in tumor cells producing 2HG: qHTS for the HT-1080-IDH1KD cell line; Potency, µM (top dose mostly 46.1 µM), hits mostly cytotoxic; HT-1080 IDH1 knockdown viability, ATP luminescence, 48 h; hit rate 2% among 360,000
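After a 2 h attachment period, IDH1KD HT-1080 cells took pin-transferred compound for 48 h at 37 °C; ATP-based luminescence after 10 min room-temperature reagent incubation reported viability.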
A number is an active result; . = inactive; ? = inconclusive; / = no result shown; [ ] = remark or other dose. Unless noted, the call rests on the fitted dose curve; in most records, active means well fitted curve in the direction sought with a large enough effect; inconclusive means small, poorly fitted or top-dose-only effect, or another doubt; inactive means no such curve, though single readings can be large; an effect the other way counts as inactive or inconclusive.

SMILES	DT40 TDP1 no CPT	HT1080NT lethal	TDP1 cell CPT	ELG1 repair inh	IL-1B inflam inh	HT1080 IDH1KD tx
Cc1cc(C(=O)OCn2nnc3ccccc3c2=O)c(C)n1-c1ccccc1	18.4µM	.	?	?	.	.
CCOc1cc(CN2CCCC(N3CCN(c4ccc(F)cc4)CC3)C2)ccc1OC (stereo unspecified)	?	.	16µM	.	.	.
C/C(=N/OC(=O)c1ccc(C)cc1)c1ccc(N2C(=O)C3CCCCC3C2=O)cc1 (stereo unspecified)	16.4µM	.	?	.	.	.
COc1ccc(CCNC(=O)c2cc(S(=O)(=O)N3CCOCC3)cn2C)cc1OC	.	.	?	.	.	.
Cc1ccc2c(c1)cc(C(=O)Nc1ccc(F)cc1F)n2C	7.3µM	/	?	/	/	/
S=C(NCC1CCCO1)c1ccc(Br)cc1 (stereo unspecified)	?	.	?	?	-84	.
O=C(c1csnn1)N1CCC2(CCCN(c3ccncc3)C2)CC1	?	/	.	/	/	/
COc1ccc(Cl)cc1NC(=O)c1cc2nc(-c3ccc4c(c3)OCO4)cc(C(F)(F)F)n2n1	.	/	.	/	/	/
COc1cc(C2c3c(oc4ccccc4c3=O)C(=O)N2Cc2ccco2)ccc1O (stereo unspecified)	.	.	.	.	.	.
COc1cc(CNCCc2ccc(F)cc2)ccc1OCc1ccc(Cl)nc1	21µM	?	18µM	.	-56	?
CN(C)c1ccc(/C=C/C(=O)c2ccc3c(c2)OCO3)cc1	16µM	?	23µM	?	-92	.
Cc1onc(-c2ccccc2Cl)c1C(=O)Oc1cccc2cccnc12	2.91µM	.	4.11µM	?	.	23.1µM
CN1CCN(c2ccc(S(=O)(=O)N3CCOCC3)cc2NC(=O)CC(C)(C)C)CC1	.	.[9.24 µM]	?	.	.	.
C/C(=N\NC(=O)c1ccncc1)c1cc2ccccc2o1	.	.	.	.	.	.
CCOc1ccc(CCNC(=O)CCCc2nnc3n(C)c(=O)c4sccc4n23)cc1OCC	.	/	.	/	/	/
CCOc1ccc2[nH]c(=O)c(CN(Cc3ccc(F)cc3)C(=O)N3CCCC3)cc2c1	?	.	?	?	.	.
Cc1ccc(C2=NS(=O)(=O)N(C)C(C(=O)Nc3cc(C)n(CC(=O)N4CCC(C)CC4)n3)=C2)cc1	21µM	.	?	.	.	.
CN1CCN(c2nc3c(c(=O)[nH]c(=O)n3C)n2Cc2ccccc2)CC1	.	.	.	.	.	.
Cc1c(C(=O)Nc2cc(S(=O)(=O)N3CCOCC3)ccc2N2CCN(C)CC2)oc2ccccc12	18µM	.	?	16µM	.	.
COc1ccc(NC(=O)C2=CC(c3ccc(C)cc3)=NS(=O)(=O)N2C)cc1OC	21µM	.	23µM	?	.	.
COc1cc(C(O)c2nc(-c3csc4ccccc34)cs2)ccc1F (stereo unspecified)	18µM	?	?	/	.	?
O=C(Nc1ccc(-c2cn3ccsc3n2)cc1)C1COc2ccccc2O1 (stereo unspecified)	?	.	21µM	.	.	?
Cn1nc(C(F)(F)F)c2cc(NC(=O)OCc3ccc(C(C)(C)C)cc3)sc21	.	.	.	?	-87.1	.
CC1(C(=O)NS(=O)(=O)c2ccc(F)cc2F)CCN1C(=O)Cc1ccc(Cl)cc1Cl (stereo unspecified)	.	.	.	/	.	.
OC[C@@H]1CN(Cc2ccco2)C[C@H](n2cnc3c(NC4CC4)ncnc32)O1	.	.	.	/	.	.
SMILES	DT40 TDP1 no CPT	HT1080NT lethal	TDP1 cell CPT	ELG1 repair inh	IL-1B inflam inh	HT1080 IDH1KD tx
Cc1ccc(NC(=O)COC(=O)C2CCN(c3ccc(C(F)(F)F)cn3)CC2)cc1	.	.[9.24 µM]	.	?	.	.
C=CCn1c(SCC(=O)N(C)C)nc2sc3c(c2c1=O)CCC3	?	.	?	?	.	.
CC(C)NS(=O)(=O)c1ccc(NC(=O)C(C)OC(=O)C2CCC2)cc1 (stereo unspecified)	.	.	.	?	.	.
CC(C)(N=NC(C)(C)C(=N)N)C(=N)N	.	/	?	/	/	/
CCc1ccc(CN2CCCC(CCC(=O)N3CCN(c4ccccn4)CC3)C2)o1 (stereo unspecified)	16µM	.	?	.	.	.
O=C(NCc1ccccn1)c1cc(-c2ccccc2)nc2ccccc12	.	.	.	?	.	.
CC1(C)CC(=O)C2=C(C1)NC(Nc1nc3ccccc3o1)=NC2c1cccnc1 (stereo unspecified)	.	/	?	/	/	/
O=c1oc2ccccc2c(NC2CCCCC2)c1NS(=O)(=O)c1ccc(Br)cc1	?	.	?	.	-71	.
COc1ccc(-c2cnc3c(c2)C(=O)N([C@H](C)CO)C[C@@H](C)[C@@H](CN(C)C(=O)NC2CCCC2)O3)cc1	.	.	.	/	.	.
COc1cccc(NC(=O)CN2C(=O)CSc3nc(C)cc(C)c32)c1	.	.	.	.	.	.
CC1(C)S[C@@H]2[C@H](NC(=O)C(NC(=O)N3CCNC3=O)c3ccccc3)C(=O)N2[C@H]1C(=O)O (stereo partly specified)	.	.	.	.	.	.
CSc1ccc(CCNC(=O)Cn2nc(C)n3c(cc4sccc43)c2=O)cc1	.	/	.	/	/	/
C=CCCC(=O)N1C[C@H]2CCN(C)[C@H]2C[C@H]1c1ccc(Br)cc1	.	.	.	/	.	.
CCn1cc2nc(SCc3cc(C)ccc3C)n(Cc3ccc(C)cc3)c(=O)c2n1	.	/	16.4µM	/	/	/
C=C1CCC[C@]2(C)C[C@H]3OC(=O)C(CN4CC(C)OC(C)C4)[C@H]3C[C@@H]12 (stereo partly specified)	?	?	?	?	-71	?
CCN(C(=O)COC(=O)/C=C/c1ccco1)c1c(N)n(Cc2ccccc2)c(=O)[nH]c1=O	.	.	.	.	.	.
COc1cc(NC(=O)Cn2ccc3ccccc3c2=O)cc(OC)c1OC	.	/	.	/	/	/
